According to PubChem BioAssay (NCI):
The panel holds about 83,000 compounds, 20% with a hit somewhere; the sample as a whole holds those more often.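 48-hour exposure, single concentration, 96-well plates; percent growth endpoint where 0 means no net growth. Active: below 10.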 The source made the active and inactive calls.

Assays:
Experiment in all cases: NCI-60 one-dose screen, 48 h (100 = growth as untreated, 0 = no growth, -100 = all killed)
HT29 colon = details: 10 µM unless noted
SNB-19 CNS = details: 10 µM unless noted
U251 CNS = details: 10 µM unless noted
PC-3 prostate = details: 10 µM unless noted
SK-MEL-5 melanoma = details: 10 µM unless noted
UACC-62 melanoma = details: 10 µM unless noted
LOX IMVI melanoma = details: 10 µM unless noted
SK-MEL-28 melanoma = details: 10 µM unless noted
SK-MEL-2 melanoma = details: 10 µM unless noted
EKVX NSCLC = details: 10 µM unless noted
SN12C renal = details: 10 µM unless noted
UO-31 renal = details: 10 µM unless noted
TK-10 renal = details: 10 µM unless noted
ACHN renal = details: 10 µM unless noted
CAKI-1 renal = details: 10 µM
A498 renal = details: 10 µM unless noted
CCRF-CEM leukemia = details: 10 µM unless noted
MOLT-4 leukemia = details: 10 µM unless noted
SNB-75 CNS = details: 10 µM unless noted

Measured: growth

CCCC(=O)NC(c1cccnc1)c1ccc2c(C)ccnc2c1O (configuration not stated)
inactive: HT29 colon 20.3% | SNB-19 CNS 37.8% | U251 CNS 26.7% | PC-3 prostate 36.4% | SK-MEL-28 melanoma 30.4% | SK-MEL-2 melanoma 42.5% | EKVX NSCLC 15.1% | SN12C renal 29.1% | UO-31 renal 11.8% | TK-10 renal 33.3% | ACHN renal 13.8% | CAKI-1 renal 19.2% | A498 renal 37.8% | MOLT-4 leukemia 13.9%
active: SK-MEL-5 melanoma 4.06% | UACC-62 melanoma -7.84% | LOX IMVI melanoma 9.72% | CCRF-CEM leukemia 4.51%

CCC(=O)Nc1ccc(-c2nc(-c3cccc(O)c3)c(-c3ccnc(Br)c3)[nH]2)cc1
inactive: SNB-19 CNS 58% | U251 CNS 47.8% | PC-3 prostate 60.5% | SK-MEL-5 melanoma 77% | UACC-62 melanoma 34.6% | LOX IMVI melanoma 59.3% | SK-MEL-28 melanoma 59.1% | SK-MEL-2 melanoma 65.9% | EKVX NSCLC 88.4% | SN12C renal 67.4% | UO-31 renal 69.7% | TK-10 renal 87.6% | ACHN renal 82.8% | CAKI-1 renal 65.1% | A498 renal 70.5% | CCRF-CEM leukemia 22.4% | MOLT-4 leukemia 39.9%
active: SNB-75 CNS 8.26%

CN1CCN(c2ccc3c(C(N)=O)c(NC(=O)c4ccc(C(C)(C)C)cc4)sc3c2)CC1
inactive: HT29 colon 20.4% | SNB-75 CNS 81.6% | SNB-19 CNS 76.2% | U251 CNS 59.1% | PC-3 prostate 79.2% | SK-MEL-5 melanoma 89.7% | UACC-62 melanoma 99.5% | SK-MEL-28 melanoma 90% | SK-MEL-2 melanoma 97.4% | EKVX NSCLC 85.2% | SN12C renal 90% | UO-31 renal 97.5% | TK-10 renal 123% | ACHN renal 96.4% | CAKI-1 renal 100% | CCRF-CEM leukemia 53.3% | MOLT-4 leukemia 41.9%
active: LOX IMVI melanoma -53.3%

Oc1ccc(-c2nnc(SCc3ccc(O)c4ncccc34)o2)cc1
active: PC-3 prostate 9.97% | SK-MEL-5 melanoma -17.1% | UACC-62 melanoma -12.7% | LOX IMVI melanoma 7.94% | SN12C renal 6.09% | UO-31 renal -5.74% | ACHN renal 3.36% | CAKI-1 renal 3.35% | A498 renal -8.21%
inactive: HT29 colon 24% | SNB-19 CNS 12.8% | U251 CNS 13.2% | SK-MEL-28 melanoma 22.7% | EKVX NSCLC 15.6% | TK-10 renal 13.6% | CCRF-CEM leukemia 12.1% | MOLT-4 leukemia 16.5%

O=C(NCCCCCCNC(=O)c1c2c(nc3ccccc13)-c1cccnc1SC2)c1c2c(nc3ccccc13)-c1cccnc1SC2
inactive: HT29 colon 53.7% | SNB-75 CNS 62.9% | SNB-19 CNS 66.5% | U251 CNS 77.6% | PC-3 prostate 81% | SK-MEL-5 melanoma 84.3% | UACC-62 melanoma 12.2% | LOX IMVI melanoma 78.6% | SK-MEL-28 melanoma 27.7% | EKVX NSCLC 49.1% | SN12C renal 73.8% | UO-31 renal 38.8% | TK-10 renal 145% | ACHN renal 65.8% | CAKI-1 renal 61.5% | A498 renal 76.5% | CCRF-CEM leukemia 93.6% | MOLT-4 leukemia 88.1%
active: SK-MEL-2 melanoma 5.25%

CN(C)CCn1c2ccc(N)cc2c2nc3ccccc3nc21
inactive: HT29 colon 21.3% | SNB-75 CNS 54.2% | U251 CNS 33.4% | PC-3 prostate 38.6% | SK-MEL-5 melanoma 27% | UACC-62 melanoma 35.2% | SK-MEL-28 melanoma 54.5% | SK-MEL-2 melanoma 54.6% | EKVX NSCLC 40.6% | SN12C renal 25.6% | UO-31 renal 23% | TK-10 renal 60.2% | ACHN renal 13.9% | CAKI-1 renal 28.6% | CCRF-CEM leukemia 29.5%
active: LOX IMVI melanoma 9.95% | MOLT-4 leukemia 8.1%

N/C(=N\OC(=O)CSc1nc2ccccc2s1)c1ccc2ccccc2c1
inactive: SNB-75 CNS 86.7% | SNB-19 CNS 99.9% | U251 CNS 96.4% | PC-3 prostate 93.6% | SK-MEL-5 melanoma 101% | UACC-62 melanoma 91.4% | LOX IMVI melanoma 99.8% | SK-MEL-28 melanoma 106% | SK-MEL-2 melanoma 102% | EKVX NSCLC 91.8% | SN12C renal 95.2% | UO-31 renal 78.6% | TK-10 renal 118% | ACHN renal 91% | CAKI-1 renal 85.8% | CCRF-CEM leukemia 101% | MOLT-4 leukemia 99.2%

CC(C)=CCc1c(O)c(CC=C(C)C)c2c(c1O)C(=O)C1=C[C@@H]3C[C@H]4C(C)(C)O[C@@](C/C=C(\C)C(=O)O)(C3=O)[C@@]14O2
inactive: SNB-75 CNS 33.7% | SNB-19 CNS 41.6% | PC-3 prostate 11.3% | SN12C renal 12.3%
active: HT29 colon -11.1% | U251 CNS -71.9% | SK-MEL-5 melanoma -94.9% | UACC-62 melanoma -22.3% | LOX IMVI melanoma -97% | SK-MEL-28 melanoma -11.2% | SK-MEL-2 melanoma -53% | EKVX NSCLC -3.05% | UO-31 renal -30.9% | ACHN renal -0.932% | CCRF-CEM leukemia 1.76% | MOLT-4 leukemia 1.93%

COc1cc(/C=C/C(=O)c2ccc(NC(=O)COc3cccc4cccnc34)cc2)cc(OC)c1OC
inactive: HT29 colon 81.2% | SNB-75 CNS 82.4% | SNB-19 CNS 73.7% | U251 CNS 83.8% | PC-3 prostate 84.6% | SK-MEL-5 melanoma 73.2% | UACC-62 melanoma 70.1% | LOX IMVI melanoma 42.5% | SK-MEL-28 melanoma 95.2% | SK-MEL-2 melanoma 96.5% | EKVX NSCLC 82% | SN12C renal 75.4% | UO-31 renal 67.7% | TK-10 renal 147% | ACHN renal 80.2% | CAKI-1 renal 84.8% | CCRF-CEM leukemia 26.5% | MOLT-4 leukemia 41%

COc1ccc2c(ccn2C(=O)N2c3ccccc3Sc3ccccc32)c1
inactive: SNB-19 CNS 30.8% | U251 CNS 27% | PC-3 prostate 35.2% | SK-MEL-5 melanoma 24.5% | UACC-62 melanoma 33.3% | LOX IMVI melanoma 46.5% | SK-MEL-28 melanoma 66.4% | SN12C renal 47.3% | TK-10 renal 65.1% | ACHN renal 49.2% | CAKI-1 renal 30.9% | CCRF-CEM leukemia 18.7% | MOLT-4 leukemia 37.2%
active: HT29 colon -12.6% | SNB-75 CNS -3.95% | SK-MEL-2 melanoma 4.71% | A498 renal -8.02%

COc1cc(/C=C/C(=O)c2ccc(NC(=O)CSc3nnc(-c4ccc5nc(-c6ccccc6)[nH]c5c4)o3)cc2)cc(OC)c1OC
inactive: HT29 colon 104% | SNB-75 CNS 81.1% | SNB-19 CNS 84.4% | U251 CNS 80.6% | PC-3 prostate 99% | SK-MEL-5 melanoma 92.2% | UACC-62 melanoma 83% | LOX IMVI melanoma 56% | SK-MEL-28 melanoma 93.4% | SK-MEL-2 melanoma 105% | EKVX NSCLC 99% | SN12C renal 90.8% | UO-31 renal 89.4% | TK-10 renal 137% | ACHN renal 101% | CAKI-1 renal 105% | A498 renal 84.4% | CCRF-CEM leukemia 37.5% | MOLT-4 leukemia 65%

Brc1cccc(/C=N/Nc2nc(N/N=C/c3cccc(Br)c3)nc(N3CCOCC3)n2)c1
active: HT29 colon 6.61% | LOX IMVI melanoma 5.23% | SK-MEL-2 melanoma 2.64%
inactive: SNB-75 CNS 107% | SNB-19 CNS 77.9% | U251 CNS 42.7% | PC-3 prostate 36.5% | SK-MEL-5 melanoma 20.7% | UACC-62 melanoma 56% | SK-MEL-28 melanoma 17.1% | EKVX NSCLC 49% | SN12C renal 44.2% | UO-31 renal 25.5% | TK-10 renal 66.8% | ACHN renal 26.3% | CAKI-1 renal 15.4% | CCRF-CEM leukemia 21% | MOLT-4 leukemia 10.2%
